Measurements taken from PubChem BioAssay (Tox21).
Several values for one entry are separate records, joined by “and”; a condition that tells them apart may be missing. Identical values can stand only once. Results filed as inconclusive are left out. Some compounds were tested as several samples or in several runs, with calls that do not always agree. Activity calls are given as the source filed them. Unless noted, calls follow the shape of the dose curve; as a rule, active = well fitted curve in the direction sought with a large enough effect in the repeat runs; inconclusive = weak or mixed curves; inactive = no such curve, though single readings can be large; an effect the other way counts as inactive or inconclusive.

Experiments:
[1] = qHTS assay to identify small molecule agonists of H2AX (AID 1224845; active = well fitted activation curve with a large enough effect in the signal ratio in the repeat runs, not every such curve was filed as active; the % refers to the signal ratio)
In short: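 Wild-type CHO-K1 cells, plated overnight, exposed 3hr at 37C to 15 concentrations (0.76% DMSO final). Lysed, then HTRF anti-pH2AX (S139) cryptate and anti-H2AX-d2 antibodies, 24 hr room temperature; 665/620 nm emission read.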

[2] = qHTS assay to identify small molecule agonists of the hypoxia (HIF-1) signaling pathway (AID 1224846; active = well fitted activation curve with a large enough effect in the signal ratio in the repeat runs, not every such curve was filed as active; the % refers to the signal ratio)
In short: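 ME-180 HRE-bla reporter cells; compounds in DMSO, 17 h at 37C; read-out beta-lactamase via CCF4-AM FRET.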

[3] = qHTS assay to identify small molecule agonists of H2AX - cell viability counter screen (AID 1224847; calls by dose curve; also: top concentration of the series differs between compounds; nearly all actives have a fitted effect of over 30% in size)
In short: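 For this counter screen, overnight-attached CHO-K1 cells received test compounds (15 concentrations, 0.76% DMSO final); 3 hr later at 37C, CellTiter-Glo reagent was added and luminescence recorded after 30 min at room temperature.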

[4] = qHTS assay to identify small molecule antagonists of the estrogen related receptor (ERR) signaling pathway from Tox21 library (AID 1224848); also: nearly all actives have a fitted effect of over 50% in size
In short: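 Compounds dissolved in DMSO are pin-transferred onto ERR reporter cells (2,000 per well) that have settled for 6 h at 37 C. Plates then incubate 18 h at 37 C before ONE-Glo luciferase reagent and a luminescence read 30 min later.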

[5] = qHTS assay to identify small molecule agonists of the estrogen related receptor (ERR) signaling pathway from Tox21 library (AID 1224849; calls by dose curve; also: nearly all actives have a fitted effect of over 15% in size); details: ERR reporter cell line, ONE-Glo luciferase, 18 h
In short: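 Luciferase activity in ERR pathway reporter cells served as the agonist readout; exposure lasted 18 h at 37 C, with ONE-Glo detection after 30 min at room temperature.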

[6] = qHTS RealTime-Glo MT Cell Viability Assay in HepG2 cells - 24 hour (AID 1224867); also: nearly all actives have a fitted effect of over 50% in size
In short: (§1)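 Real-time, nonlytic viability: 600 HepG2 cells/well mixed with NanoLuc enzyme plus prosubstrate; 5 h settle, compound (DMSO) added by pintool; luminescence monitored over 40 h at 37 C.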

[7] = qHTS RealTime-Glo MT Cell Viability Assay in HEK293 cells - 32 hour (AID 1224868); also: top concentration of the series differs between compounds; nearly all actives have a fitted effect of over 50% in size
In short: (§2)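 Cells + reagent dispensed (600 cells/well, HEK293) → 5 h at 37 C/5% CO2 → 23 nL compound in DMSO pinned → 40 h at 37 C → luminescence read at 0, 8, 16, 24, 32, 40 h.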

[8] = A CellTox Green Cytotoxicity Assay to monitor cytotoxicity in HEK293 cells - 0 hour (AID 1224869); also: nearly all actives have a fitted effect of over 50% in size
In short: (§3)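 Real-time, in one plate: 600 HEK293 cells/well with dead-cell DNA dye, pinned compound after 5 h, 37 C incubation over 40 h; viable cells give no appreciable fluorescence.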

[9] = qHTS RealTime-Glo MT Cell Viability Assay in HepG2 cells - 40 hour (AID 1224870); also: nearly all actives have a fitted effect of over 50% in size
In short: (§4)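 HepG2 cells (600/well) mixed with RealTime-Glo MT reagent, settled 5 h at 37 C/5% CO2 before compound addition. Nonlytic NanoLuc luminescence from viable-cell prosubstrate reduction read repeatedly during 40 h treatment at 37 C.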

[10] = A CellTox Green Cytotoxicity Assay to monitor cytotoxicity in HEK293 cells - 40 hour (AID 1224871); also: nearly all actives have a fitted effect of over 45% in size
In short: as §3

[11] = qHTS RealTime-Glo MT Cell Viability Assay in HEK293 cells - 16 hour (AID 1224872)
In short: as §2

[12] = qHTS RealTime-Glo MT Cell Viability Assay in HepG2 cells - 8 hour (AID 1224873); also: nearly all actives have a fitted effect of over 55% in size
In short: as §4

[13] = qHTS RealTime-Glo MT Cell Viability Assay in HEK293 cells - 40 hour (AID 1224874); details: RealTime-Glo luminescence; max response: stronger effect = lower value; also: nearly all actives have a fitted effect of over 50% in size
In short: (§5)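 Kinetic, non-lysing viability readout. Seed HEK293 (600/well) with reagent, incubate 5 h at 37 C/5% CO2, pin 23 nL compound in DMSO, incubate at 37 C, read luminescence at 0, 8, 16, 24, 32, 40 h.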

[14] = A CellTox Green Cytotoxicity Assay to monitor cytotoxicity in HEK293 cells - 24 hour (AID 1224875); also: nearly all actives have a fitted effect of over 45% in size
In short: as §3

[15] = A CellTox Green Cytotoxicity Assay to monitor cytotoxicity in HepG2 cells - 16 hour (AID 1224876); also: nearly all actives have a fitted effect of over 45% in size; also: potency is read from the fitted curve at half-maximal effect
In short: (§6)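 Cytotoxicity was tracked as dead-cell DNA fluorescence in HepG2 cells treated with test compounds at 37 C; each time-point value comes from one kinetic series spanning 0, 8, 16, 24, 32 and 40 h.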

[16] = qHTS RealTime-Glo MT Cell Viability Assay in HepG2 cells - 32 hour (AID 1224877); also: nearly all actives have a fitted effect of over 55% in size
In short: as §1

[17] = A CellTox Green Cytotoxicity Assay to monitor cytotoxicity in HepG2 cells - 24 hour (AID 1224878); also: nearly all actives have a fitted effect of over 45% in size; also: potency is read from the fitted curve at half-maximal effect
In short: as §6

[18] = A CellTox Green Cytotoxicity Assay to monitor cytotoxicity in HepG2 cells - 40 hour (AID 1224879); also: nearly all actives have a fitted effect of over 40% in size
In short: as §6

[19] = qHTS RealTime-Glo MT Cell Viability Assay in HEK293 cells - 0 hour (AID 1224880)
In short: as §5

[20] = A CellTox Green Cytotoxicity Assay to monitor cytotoxicity in HEK293 cells - 32 hour (AID 1224881); also: nearly all actives have a fitted effect of over 40% in size
In short: as §3
% is scaled to controls: 0 for no effect and ±100 for the full control effect.

O=C(O)CCc1ccccc1
inactive: Potency [1] | Potency [2] | Potency [3] | Potency [4] | activity change, positive = activation ([5]; at 92.4 µM (top of the series)) 0.886% | Potency [6] | Potency [7] | Potency [8] | Potency [9] | Potency [10] | Potency [11] | Potency [12] | max response [13] 3.43% | Potency [14] | Potency [15] | Potency [16] | Potency [17] | Potency [18] | Potency [19] | Potency [20]

CCC(CO)(CO)COCC(CC)(CO)CO
inactive: Potency [1] | Potency [2] | Potency [3] | Potency [4] | activity change, positive = activation ([5]; at 92.4 µM (top of the series)) 6.39% | Potency [6] | Potency [8] | Potency [9] | Potency [10] | Potency [11] | Potency [12] | max response [13] -1.05% | Potency [14] | Potency [15] | Potency [16] | Potency [17] | Potency [18] | Potency [19] | Potency [20]

CC(C)(C)NCC(O)COc1ccccc1OCC1CCCO1 (stereo not drawn)
inactive: Potency [1] | Potency [2] | Potency [3] | Potency [4] | Potency [6] | Potency [7] | Potency [8] | Potency [9] | Potency [10] | Potency [11] | Potency [12] | max response [13] 0.952% | Potency [14] | Potency [15] | Potency [16] | Potency [17] | Potency [19] | Potency [20]

C=CC(=O)OCCCCCCCC
inactive: Potency [1] | Potency [2] | Potency [3] | Potency [4] | activity change, positive = activation ([5]; at 92.4 µM (top of the series)) 2.1% | Potency [7] | Potency [8] | Potency [9] | Potency [10] | Potency [11] | Potency [12] | max response [13] 3.71% | Potency [14] | Potency [15] | Potency [16] | Potency [17] | Potency [18] | Potency [19] | Potency [20]

CC(=O)CC(=O)Nc1ccc2[nH]c(=O)[nH]c2c1
inactive: Potency [1] | Potency [2] | Potency [3] | Potency [4] | Potency [6] | Potency [7] | Potency [8] | Potency [9] | Potency [10] | Potency [11] | Potency [12] | max response [13] -1.76% | Potency [14] | Potency [15] | Potency [16] | Potency [17] | Potency [19] | Potency [20]

CC(=O)CC(C)=O
inactive: Potency [1] | Potency [2] | Potency [3] | Potency [4] | Potency [6] | Potency [7] | Potency [8] | Potency [9] | Potency [10] | Potency [11] | Potency [12] | max response [13] -5.33% | Potency [14] | Potency [15] | Potency [17] | Potency [18] | Potency [19] | Potency [20]

OCC(CO)N[C@H]1C[C@](O)(CO)[C@@H](O)[C@H](O)[C@H]1O
inactive: Potency [1] | Potency [2] | Potency [3] | Potency [4] | activity change, positive = activation ([5]; at 42.5 µM (top of the series)) 2.44% | Potency [6] | Potency [7] | Potency [8] | Potency [9] | Potency [10] | Potency [11] | Potency [12] | max response [13] 11.4% | Potency [14] | Potency [15] | Potency [16] | Potency [17] | Potency [19] | Potency [20]

Cc1occc(=O)c1OC(=O)C(C)C
inactive: Potency [1] | Potency [2] | Potency [3] | Potency [4] | activity change, positive = activation ([5]; at 92.4 µM (top of the series)) 1.53% | Potency [6] | Potency [7] | Potency [8] | Potency [9] | Potency [10] | Potency [11] | Potency [12] | max response [13] -0.202% | Potency [14] | Potency [15] | Potency [16] | Potency [17] | Potency [18] | Potency [19] | Potency [20]

CN1C(=O)c2ccc([N+](=O)[O-])cc2C1=O
inactive: Potency [1] | Potency [2] | Potency [3] | Potency [4] | activity change, positive = activation ([5]; at 92.4 µM (top of the series)) 7.36% | Potency [8] | Potency [9] | Potency [10] | Potency [11] | max response [13] 0.763% | Potency [14] | Potency [15] | Potency [16] | Potency [17] | Potency [18] | Potency [19] | Potency [20]

CCCC(=O)c1ccccc1
inactive: Potency [1] | Potency [2] | Potency [3] | Potency [4] | activity change, positive = activation ([5]; at 92.4 µM (top of the series)) 1.85% | Potency [6] | Potency [8] | Potency [9] | Potency [10] | Potency [11] | Potency [12] | max response [13] 2.03% | Potency [14] | Potency [15] | Potency [16] | Potency [17] | Potency [18] | Potency [19] | Potency [20]

CC1COC(=O)O1 (stereo not drawn)
inactive and 43.6 µM (active): Potency [17]
inactive: Potency [1] | Potency [2] | Potency [3] | Potency [4] | activity change, positive = activation ([5]; at 92.4 µM (top of the series)) 4.88% and 5.46% | Potency [6] | Potency [7] | Potency [8] | Potency [9] | Potency [10] | Potency [11] | Potency [12] | max response [13] 9.29% and -24.4% | Potency [14] | Potency [16] | Potency [19] | Potency [20]
inactive and 38.9 µM (active): Potency [15]

C=CS(=O)(=O)O
inactive: Potency [1] | Potency [2] | Potency [3] | Potency [4] | activity change, positive = activation ([5]; at 92.4 µM (top of the series)) -0.911% | Potency [6] | Potency [7] | Potency [8] | Potency [9] | Potency [10] | Potency [11] | max response [13] 2.23% | Potency [14] | Potency [15] | Potency [16] | Potency [17] | Potency [18] | Potency [19] | Potency [20]

COc1ccc(COC(C)=O)cc1
inactive: Potency [1] | Potency [2] | Potency [3] | Potency [4] | activity change, positive = activation ([5]; at 92.4 µM (top of the series)) 0.212% and 1.93% | Potency [6] | Potency [7] | Potency [8] | Potency [9] | Potency [10] | Potency [11] | max response [13] 5.85% | Potency [14] | Potency [15] | Potency [16] | Potency [17] | Potency [19] | Potency [20]
